HCV inhibitor: blocks hepatitis C virus; Huh7.5.1 HCVcc-Cre infection, luciferase reporter, 44 h; Potency, µM (series often up to 41.8 µM), without a hit: at the top dose activity change, negative = inhibition, usual class: inhibitors; 3.4% of 340,000 active; active = well fitted inhibition curve with a large enough effect; inconclusive = small, poorly fitted or top-dose-only effect, or another doubt; inactive = no such curve, though single readings can be large or run the other way
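Luciferase read-out (15 sec integration) after a 15 min room-temperature substrate step quantifies HCVcc-Cre infection. Cells, 1,000 per well, had compound added 4 h post-plating, then virus at ~0.5 moi, and were cultured 44 h.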
Vaccinia mCherry: vaccinia inhibition (mCherry reporter). Vaccinia virus mCherry reporter infection, fluorescence. Potency, µM (series often up to 36.5 µM), for inactives: top-dose activity change, negative = inhibition, hits mostly inhibitors. 0.63% of 310,000 active; calls by dose curve; tested in A549 cells; note: nearly all actives have a fitted effect of over 35% in size
VACV Venus inh: vaccinia inhibition (Venus reporter); 0.46% of 330,000 active; Potency, µM (top dose mostly 36.5 µM), for the others: top-dose activity change, negative = inhibition, usual class: inhibitors; Vaccinia virus Venus reporter expression, fluorescence; calls by dose curve; tested in A549 cells; note: nearly all actives have a fitted effect of over 30% in size
The depositor's hits bear a star; i = inactive; ? = inconclusive; . = not tested or not shown; [ ] = dose if it differs, or a comment. In the library only some 3.3% were active in any assay of this set; here they are far more common. % is set by controls: 0 for no effect and ±100 for the full control effect; potency is the fitted concentration of half-maximal effect.

SMILES	HCV inhibitor	Vaccinia mCherry	VACV Venus inh
O=C(COC(=O)/C=C/c1ccccc1)NC1CCCCCC1	?	-4.8%	-9.4%
Cc1nc2ncccn2c1-c1csc(Nc2ccccc2)n1	11.2µM*	-23.5%	?
CCOCC(O)CNc1ccccc1 (stereo not drawn)	30.2%	i	-7.3%
CCCCC[C@@H](O)c1cc2ccccc2c(=O)o1	-10.5%	i	-9.2%
Cc1cc(C)n(CC(=O)Nc2cc(F)ccc2F)c(=O)c1C#N	.	-6.1%	-5.6%
CCOC(=O)N1CCN(C(=O)c2ccc(-c3ccccc3OC)nc2N2CCC(N3CCCC(CO)C3)CC2)CC1 (stereo not drawn)	.	-8.9%	-5.1%
O=C(NC1CC1)[C@@H]1C[C@@H](Sc2nc3ccccc3[nH]2)CN1CC1CCCCC1	.	-23.7%	-14.7%
O=C(O)CC1c2ccccc2CCN1S(=O)(=O)c1cccs1 (stereo not drawn)	12.1%	-4.9%[7.34 µM]	-13.8%[7.34 µM]
Cc1cc(C)n(-c2cccc(C(=O)NCC3Cc4cc(Cl)cc(-c5cnccn5)c4O3)c2)n1 (stereo not drawn)	.	-18.5%	-5.2%
CCCCC(=O)NC(c1ccc(C(C)C)cc1)c1ccc2cccnc2c1O (stereo not drawn)	2.82µM*	.	.
CC(C)C[C@H]1CN([C@@H](Cc2ccccc2)CN2CCC[C@H]2CN2C(=O)C(=O)NC[C@@H]2Cc2ccc(O)cc2)C(=O)C(=O)N1CC1CCCCCC1	.	6.3%	-4.1%
C=C1C(=O)[C@@]23[C@H](O)C[C@@H]4C(C)(C)CC[C@H](O)[C@@]4(C)[C@@H]2CC[C@@H]1[C@H]3O	?	?	2.51µM*
COc1cccc(CNC(=O)c2cccc(-n3c(C)nc4cccnc43)c2)c1OC	.	-18.4%	-9.0%
CCOc1ccc(CCNC(=O)c2ccc(CS(=O)Cc3ccc(Cl)cc3)o2)cc1 (stereo not drawn)	?	-13.7%	-13.0%
O=C(C[n+]1cccc2ccccc21)c1ccc(Cl)cc1	-10.3%	.	.
COc1ccccc1NC(=O)NCc1ccco1	?	-11.8%	-18.8%
CCCCCCCCCCCCCCCCCCOC[C@H](COP(=O)([O-])OCC[N+](C)(C)C)OC	.	i[3.33 µM]	-8.3%[3.33 µM]
COc1ccc(/C=C/C(=O)N2CCCc3ccccc32)c(OC)c1	-29.9%	-6.0%	-15.2%
COc1ccc(C(CCN2CCOCC2)c2c(OC)cc(OC)c3c(-c4ccccc4)cc(=O)oc23)cc1 (stereo not drawn)	31.6µM*	-27.0%	?
COC(=O)[C@]1(Cc2ccccc2)N[C@H](c2ccc(-c3cccc(Cl)c3)c(OC)c2)[C@@H]2C(=O)N(C)C(=O)[C@@H]21	2.24µM*	?	?
ClC1=C(Cl)C(Cl)=C(Cl)C1=C/C=C/c1ccccc1	8.91µM*	.	.
Cc1ccc(NC(=O)c2ccc(NCCCN3CCOCC3)c([N+](=O)[O-])c2)cc1Cl	11.2µM*	?	?
COc1ccc(/C=C/C(=O)Nc2ccccc2C(=O)O)cc1OC	0.6%[8.37 µM]	.	.
Cc1ccc(C)c(S(=O)(=O)Nc2cc(SCC(=O)O)c(O)c3ccccc23)c1	?	i	-2.2%
Oc1c(C(c2ccc(Cl)cc2)N2CCCC2)cc(Cl)c2cccnc12 (stereo not drawn)	?	12.6µM*	?
SMILES	HCV inhibitor	Vaccinia mCherry	VACV Venus inh
CCCn1c2ccccc2c2cnn(CC(=O)Nc3cc(C)c(Cl)cc3OC)c(=O)c21	.	-27.9%	-12.3%
CCN1C(=O)[C@H]2[C@@H](c3ccc(Cl)cc3)N3C(=O)CN(CC4CC4)C(=O)[C@@]3(C)[C@H]2C1=O	-3.2%	i	2.0%
COc1cccc(NC(=O)CCc2nc3c(C)nn(-c4ccc(C)cc4)c3n(C)c2=O)c1	.	-19.2%	-16.1%
Oc1ccc(CN2CCCc3ccccc32)c2cccnc12	10µM*	?	?
Cc1ccc(SCc2nc(N)nc(Nc3ccccc3C)n2)cc1C	12.6µM*	-7.0%	-28.0%
Cc1ccc(S(=O)(=O)N2CCN(c3nc(N(C)c4cc(Cl)ccc4O)nc4ccccc34)CC2)cc1	.	-14.6%	-16.6%
CCc1ccc(NC(=O)Nc2ccccc2OCc2cc(=O)n3ccccc3n2)cc1	.	i	-10.9%
Cc1ccc2c(C(=O)CNc3nc(C)c(C)s3)c(C)[nH]c2c1	.	-25.4%	-21.7%
O=C(Nc1ccc(Cl)c([N+](=O)[O-])c1)c1ccc(NCCCN2CCOCC2)c([N+](=O)[O-])c1	2.24µM*	.	.
CC(C)(C)c1ccc(C(=O)Nc2ccc(N3CCOCC3)cc2)cc1	1.78µM*	-16.5%	-29.8%
CCOC(=O)c1c(C)n(-c2ccccc2)c2ccc(O)cc12	10µM*	-23.2%	-20.3%
Cc1nc2c(o1)C(=O)c1ccccc1C2=Nc1ccccc1	2.82µM*	2.51µM*	2.82µM*
CCOC(=O)C1CCN(C(=O)c2ccc3c(c2)NC(=O)/C(=C/c2ccccc2)S3)CC1	11.2µM*	.	.
CCCC(=O)Nc1ccc(C2C(=O)c3ccccc3C2=O)cc1	5.01µM*	i	-3.9%
CCCNC(=O)C(Cc1ccc(Cl)cc1)NC(=O)c1ccc(-c2ccccc2)cc1 (stereo not drawn)	?	-27.5%	?
Cc1ccc(C2=NN(CCC(=O)NCCc3cccc(C)c3)C(=O)CC2)cc1	.	-6.5%	-11.4%
COc1cc2c(cc1OC)C(COc1ccc3c(C)cc(=O)oc3c1)N(C(=O)c1cccc(OC)c1OC)CC2 (stereo not drawn)	.	-11.2%	-8.7%
Cc1ccccc1Nc1ncnc2c1c(-c1ccccc1)cn2-c1ccc(F)cc1	.	-10.6%	-5.1%
COc1ccc(OC)c2c(C)c(C)[nH]c12	10µM*	-14.8%	-12.2%
COc1ccccc1Nc1nc(-c2ccccc2F)nc2ccccc12	.	?	-29.1%
O=C(Nc1ccccc1N1CCOCC1)c1cc2c(s1)CCCCC2	-6.3%	-1.6%	-14.1%
CCOc1ccc(N=Nc2ccc(O)c3ncccc23)cc1	7.94µM*	?	-15.2%
C=CC[C@H](CC(=O)N(CCO)Cc1ccccc1)C(=O)N[C@@H](COC(=O)[C@@H](CC=C)CC(=O)OC(C)(C)C)Cc1c[nH]c2ccccc12	?	?	11.2µM*
COc1ccc(C(=O)Nc2cccnc2)cc1OC	18.8%	.	7.5%
O=c1c2c(-c3cccs3)csc2ncn1-c1ccccc1	?	.	-19.3%
SMILES	HCV inhibitor	Vaccinia mCherry	VACV Venus inh
CCCOc1ccc(-c2cnc(N)s2)cc1	?	4.47µM*	5.01µM*
CCOC(=O)c1cccc(NC(=O)C(CC(C)C)N2Cc3ccccc3C2=O)c1 (stereo not drawn)	.	-14.5%	-8.1%
CC1=C(C(=O)Nc2ccc(C)cc2C)C(c2cccs2)n2nc(SCc3ccccc3Cl)nc2N1 (stereo not drawn)	.	-15.3%	-3.3%
COC(=O)c1ccc(NC(=O)c2ccccc2OCC(=O)Nc2ccc(Br)cc2)cc1	.	-26.7%	?
Cc1ccc(-c2csc(N(CCCN(C)C)C(=O)c3ccco3)n2)cc1	?	-4.2%	-8.1%
Cc1cc(C)cc(NC(=O)c2cccc3c2C(=O)N(C2CCCCC2)C3)c1	15.5%	-7.2%	-2.7%
Cc1ccc2c(c1)C(=O)C(=O)N2Cc1ccc(Cl)cc1	?	i	-15.2%
CCCn1c(=NC(=O)c2cc3ccccc3o2)c(C(=O)OCC)cc2c(=O)n3ccccc3nc21	.	-27.8%	-9.6%
COc1ccc(S(=O)(=O)Nc2cc3c(C(C)=O)c(C)oc3c3ccccc23)cc1	17.8µM*	-24.9%	?
O=C(CCCCCn1c(=O)[nH]c2ccccc2c1=O)NCCCN1CCN(c2ccccc2F)CC1	12.6µM*	i	-19.2%
CCN(C(=O)c1c(C)oc2ncn(CC(C)C)c(=O)c12)c1cccc(Cl)c1	.	-11.9%	-3.6%
COc1ccc(S(=O)(=O)Nc2cccc(-c3ccc(N4CCCC4)nn3)c2)c(OC)c1	.	-28.1%	-27.8%
CCCC(=O)NC(=S)Nc1ccc(S(=O)(=O)Nc2ccc(OCC)cc2)cc1	-17.5%	?	-20.8%
